Laboratory results from PubChem BioAssay AID1159580 (chemical genetic matrix, 2015).
Where “and” joins values, the source holds several entries; their conditions need not be identical. Equal values may be shown once. The campaign covered roughly 5,500 compounds. About 2,000 (36%) were called active. Roughly 18% stayed inconclusive and do not appear here. No stated cut-off is given here; in the data, active means normalized growth mostly below about 0.91 (no sharp cut-off); inconclusive means no clear call, values can overlap the other calls; inactive means mostly above about 0.92. The list shows a part of the results.

Experiment: chemical genetic growth profiling, strain panel (AID 1159580);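 further: tested at 20 µM; growth read once vehicle control cultures reached saturation at 30 °C; 1 = growth at the plate median or of vehicle wells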
Conditions: S. cerevisiae deletion strains, growth OD

Measured: normalized growth

COc1ccc(-c2coc3cc(O)ccc3c2=O)cc1
inactive: locus YAL021C, strain ccr4, stronger effect = lower value 1 | locus YAL026C, strain drs2, stronger effect = lower value 0.943 | locus YAL030W, strain snc1, stronger effect = lower value 0.986 | locus YBL061C, strain skt5, stronger effect = lower value 0.983 | locus YBR009C, strain hhf1, stronger effect = lower value 0.953 | locus YBR023C, strain chs3, stronger effect = lower value 0.98 | locus YBR171W, strain sec66, stronger effect = lower value 0.973 | locus YBR229C, strain ROT2, stronger effect = lower value 0.967 | locus YBR231C, strain swc5, stronger effect = lower value 0.964 | locus YBR279W, strain paf1, stronger effect = lower value 0.993 | locus YCL011C, strain gbp2, stronger effect = lower value 0.965 | locus YCL016C, strain dcc1, stronger effect = lower value 0.974 | locus YCL029C, strain bik1, stronger effect = lower value 0.949 | locus YCL061C, strain MRC1, stronger effect = lower value 0.959 | locus YCL069W, strain vba3, stronger effect = lower value 0.98 | locus YCR088W, strain abp1, stronger effect = lower value 0.982 | locus YDL005C, strain med2, stronger effect = lower value 0.982 | locus YDL035C, strain GPR1, stronger effect = lower value 0.933 | locus YDL040C, strain nat1, stronger effect = lower value 0.985 | locus YDL074C, strain BRE1, stronger effect = lower value 0.839 | locus YDL101C, strain DUN1, stronger effect = lower value 0.916 | locus YDL185W, strain tfp1, stronger effect = lower value 0.964 | locus YDR001C, strain nth1, stronger effect = lower value 0.978 | locus YDR069C, strain doa4, stronger effect = lower value 1.01 | locus YDR101C, strain arx1, stronger effect = lower value 0.941 | locus YDR137W, strain rgp1, stronger effect = lower value 0.906 | locus YDR159W, strain sac3, stronger effect = lower value 0.955 | locus YDR162C, strain NBP2, stronger effect = lower value 0.894 | locus YDR195W, strain ref2 1.13 | locus YDR297W, strain sur2, stronger effect = lower value 0.978 | locus YDR334W, strain swr1, stronger effect = lower value 0.989 | locus YDR335W, strain msn5, stronger effect = lower value 0.99 | locus YDR388W, stronger effect = lower value 0.964 | locus YEL003W, strain gim4, stronger effect = lower value 0.977 | locus YEL037C, strain rad23, stronger effect = lower value 0.983 | locus YEL061C, strain CIN8 (second series), stronger effect = lower value 0.986 | locus YER015W, strain faa2, stronger effect = lower value 0.989 | locus YER016W, strain bim1, stronger effect = lower value 0.979 | locus YER110C, stronger effect = lower value 0.974 | locus YER111C, strain swi4, stronger effect = lower value 0.992 | locus YER155C, strain BEM2 (second series), stronger effect = lower value 0.907 | locus YER155C, strain BEM2, stronger effect = lower value 0.962 | locus YER167W, strain BCK2, stronger effect = lower value 0.973 | locus YFR010W, strain ubp6, stronger effect = lower value 0.984 | locus YGL167C, strain pmr1, stronger effect = lower value 0.997 | locus YGL173C, strain kem1, stronger effect = lower value 0.979 | locus YGL227W, strain vid30, stronger effect = lower value 0.981 | locus YGL240W, strain doc1, stronger effect = lower value 0.916 | locus YGL253W, strain hxk2, stronger effect = lower value 0.932 | locus YHR013C, strain ard1, stronger effect = lower value 0.977 | locus YHR027C, strain rpn1, stronger effect = lower value 0.995 | locus YHR030C, strain SLT2, stronger effect = lower value 0.975 and 0.906 | locus YHR079C, strain IRE1 (second series), stronger effect = lower value 0.969 | locus YHR079C, strain IRE1, stronger effect = lower value 0.936 | locus YHR094C, strain hxt1, stronger effect = lower value 0.96 | locus YHR129C, strain ARP1, stronger effect = lower value 0.929 | locus YHR142W, strain chs7, stronger effect = lower value 0.893 | locus YIL066C, strain RNR3, stronger effect = lower value 0.957 | locus YIL073C, strain SPO22, stronger effect = lower value 0.886 | locus YIL125W, strain kgd1, stronger effect = lower value 0.966 | locus YIR030C, strain dcg1, stronger effect = lower value 0.961 | locus YJL092W, strain hpr5, stronger effect = lower value 0.974 | locus YJL095W, strain BCK1 (second series), stronger effect = lower value 0.987 | locus YJL095W, strain BCK1, stronger effect = lower value 0.81 and 0.908 | locus YJL115W, strain asf1, stronger effect = lower value 0.998 | locus YJL129C, strain trk1, stronger effect = lower value 0.954 | locus YJL134W, strain LCB3, stronger effect = lower value 0.98 | locus YJL154C, strain vps35, stronger effect = lower value 0.982 | locus YJL164C, strain tpk1, stronger effect = lower value 0.943 | locus YJL166W, strain qcr8, stronger effect = lower value 0.951 | locus YJL168C, strain set2, stronger effect = lower value 0.977 | locus YJL187C, strain SWE1 (second series), stronger effect = lower value 0.879 | locus YJL187C, strain SWE1, stronger effect = lower value 0.984 | locus YJR066W, strain TOR1, stronger effect = lower value 0.836 | locus YKL009W, strain mrt4, stronger effect = lower value 0.914 | locus YKL068W, stronger effect = lower value 0.965 | locus YKL085W, strain MDH1 (second series), stronger effect = lower value 0.968 | locus YKL085W, strain MDH1, stronger effect = lower value 0.968 | locus YKL160W, strain elf1, stronger effect = lower value 0.942 | locus YKR026C, strain gcn3, stronger effect = lower value 0.981 | locus YKR091W, strain srl3, stronger effect = lower value 0.984 | locus YLL001W, strain dnm1, stronger effect = lower value 0.954 | locus YLL026W, stronger effect = lower value 0.977 | locus YLL041C, strain sdh2, stronger effect = lower value 0.983 | locus YLR027C, strain aat2, stronger effect = lower value 0.965 | locus YLR039C, strain RIC1, stronger effect = lower value 0.784 | locus YLR058C, strain SHM2, stronger effect = lower value 0.906 | locus YLR102C, strain apc9, stronger effect = lower value 0.975 | locus YLR113W, strain HOG1, stronger effect = lower value 0.992 | locus YLR221C, strain rsa3, stronger effect = lower value 0.929 | locus YLR258W, strain gsy2, stronger effect = lower value 0.99 | locus YLR262C, strain YPT6 (second series), stronger effect = lower value 0.881 | locus YLR268W, strain sec22, stronger effect = lower value 0.9 | locus YLR320W, strain mms22, stronger effect = lower value 0.919 | locus YLR342W, strain FKS1 (second series), stronger effect = lower value 0.876 | locus YLR342W, strain FKS1, stronger effect = lower value 0.975 | locus YLR357W, strain rsc2, stronger effect = lower value 0.95 | locus YLR371W, strain rom2, stronger effect = lower value 0.993 | locus YLR384C, strain iki3, stronger effect = lower value 0.989 | locus YML016C, strain PPZ1, stronger effect = lower value 0.959 | locus YML032C, strain rad52, stronger effect = lower value 0.933 | locus YML120C, strain ndi1, stronger effect = lower value 0.955 | locus YML124C, strain tub3, stronger effect = lower value 0.974 | locus YMR058W, strain fet3, stronger effect = lower value 0.952 | locus YMR078C, strain ctf18, stronger effect = lower value 0.961 | locus YMR125W, strain sto1, stronger effect = lower value 0.98 | locus YMR129W, stronger effect = lower value 0.981 | locus YMR205C, strain PFK2, stronger effect = lower value 0.972 | locus YMR223W, strain ubp8, stronger effect = lower value 0.913 | locus YMR231W, strain pep5, stronger effect = lower value 1 | locus YMR307W, strain GAS1, stronger effect = lower value 0.706 | locus YNL067W, strain RPL9B, stronger effect = lower value 0.87 | locus YNL071W, strain lat1, stronger effect = lower value 0.924 | locus YNL183C, strain NPR1, stronger effect = lower value 0.872 | locus YNL209W, strain ssb2, stronger effect = lower value 0.987 | locus YNL248C, strain rpa49, stronger effect = lower value 0.94 | locus YNL250W, strain rad50, stronger effect = lower value 0.944 | locus YNL271C, strain bni1, stronger effect = lower value 0.941 | locus YNL298W, strain CLA4, stronger effect = lower value 0.928 | locus YNL322C, strain KRE1 (second series), stronger effect = lower value 0.979 | locus YNR049C, strain mso1, stronger effect = lower value 0.986 | locus YNR052C, strain pop2, stronger effect = lower value 0.927 | locus YOL012C, strain htz1 0.948 | locus YOL147C, strain pex11, stronger effect = lower value 0.934 | locus YOR001W, strain rrp6, stronger effect = lower value 0.952 | locus YOR061W, strain CKA2, stronger effect = lower value 0.985 | locus YOR069W, strain VPS5, stronger effect = lower value 0.927 | locus YOR070C, strain gyp1, stronger effect = lower value 0.975 | locus YOR080W, strain dia2, stronger effect = lower value 0.993 | locus YOR083W, strain WHI5, stronger effect = lower value 0.91 | locus YOR106W, strain vam3, stronger effect = lower value 0.915 | locus YOR136W, strain idh2, stronger effect = lower value 0.95 | locus YOR144C, strain elg1, stronger effect = lower value 0.968 | locus YOR184W, strain ser1, stronger effect = lower value 0.931 | locus YOR231W, strain MKK1, stronger effect = lower value 0.934 | locus YOR265W, strain rbl2, stronger effect = lower value 0.999 | locus YOR270C, strain vph1, stronger effect = lower value 0.807 | locus YOR290C, strain snf2, stronger effect = lower value 0.88 | locus YOR316C, strain cot1, stronger effect = lower value 0.96 | locus YPL051W, strain arl3, stronger effect = lower value 0.943 | locus YPL078C, strain atp4, stronger effect = lower value 0.905 | locus YPL106C, strain sse1, stronger effect = lower value 0.984 | locus YPL240C, strain hsp82, stronger effect = lower value 0.984 | locus YPL241C, strain CIN2, stronger effect = lower value 0.998 | locus YPL256C, strain CLN2, stronger effect = lower value 0.922 | locus YPR119W, strain clb2, stronger effect = lower value 0.973 | locus YPR141C, strain kar3, stronger effect = lower value 0.967 | locus YPR167C, strain met16, stronger effect = lower value 0.93 | strain wtn01, stronger effect = lower value 0.911
active: locus YBR021W, strain FUR4, stronger effect = lower value 0.751 | locus YDL192W, strain arf1, stronger effect = lower value 0.912 | locus YDR318W, strain mcm21, stronger effect = lower value 0.896 | locus YDR392W, strain spt3, stronger effect = lower value 0.726 | locus YDR502C, strain sam2, stronger effect = lower value 0.878 | locus YGL078C, strain dbp3, stronger effect = lower value 0.91 | locus YGL086W, strain mad1, stronger effect = lower value 0.884 | locus YGL248W, strain PDE1, stronger effect = lower value 0.853 | locus YGR135W, strain pre9, stronger effect = lower value 0.821 | locus YGR252W, strain gcn5, stronger effect = lower value 0.698 | locus YHR200W, strain rpn10, stronger effect = lower value 0.904 | locus YKR001C, strain vps1, stronger effect = lower value 0.837 | locus YLR330W, strain CHS5, stronger effect = lower value 0.896 | locus YLR418C, strain cdc73, stronger effect = lower value 0.74 | locus YNL233W, strain BNI4, stronger effect = lower value 0.827 | locus YNL307C, strain MCK1, stronger effect = lower value 0.847 | locus YPR163C, strain tif3, stronger effect = lower value 0.794
